# Results published in PubChem BioAssay (Tox21).
# Inconclusive results are not listed. Where a call stands in place of a potency, no number is given. Values without a mark were called inactive. Activity calls are given as the source filed them. The call rests on the fitted dose curve; in most records, active means well fitted activation curve with a large enough effect in the signal ratio in the repeat runs (not every such curve was filed as active); inconclusive means weak or mixed curves; inactive means flat fitted curve, though single readings scatter; the % refers to the signal ratio.
# Test: p53 small molecule agonists, cell-based qHTS assay (AID 1963582)
# Conditions: HCT-116 p53RE-bla reporter, beta-lactamase FRET ratio, 16 h; series mostly up to 66 µM
# Excerpt: National Center for Advancing Translational Sciences [NCATS]
# Division of Preclinical Innovation [DPI]
# U.S. Environmental Protection Agency [EPA]
# National Institutes of Environmental Health Sciences [NIEHS]
# National Toxicology Program [NTP]
# U.S. Food and Drug Administration [FDA]
# p53, a tumor suppressor protein, is activated following cellular insult, including DNA damage and other cellular stresses. The activation of p53 regulates cell fate by inducing DNA repair, cell cycle arrest, apoptosis, or cellular senescence. The activation of p53, therefore, is a good indicator of DNA damage and other cellular stresses. […] The activation of the reporter gene under culture conditions can be detected by fluorescence intensity. This cell line was used to screen the Tox21 10K compound library in a 1536-well plate format and to identify agonists that activate the p53 signaling pathway.
# Tox21 Assay Protocol Summary:
# The p53RE-bla cells were dispensed at 4,000 cells/5 ul/well in 1536-well black wall/clear bottom plates using a Multidrop dispenser. After the assay plates were incubated at a 37 C/5% CO2 incubator for 5 hours, 23 nL of compounds dissolved in DMSO, positive controls or DMSO only was transferred to the assay plate by a pin tool. The plates were incubated at 37 C for 16 hours. After 1 uL of LiveBLAzerTM B/G FRET substrate was added using a Flying Reagent Dispenser, the plates were incubated at room temperature for 2 hours, and fluorescence intensity was measured by an Envision plate reader.
Structure (SMILES),Potency,activation
CCOC(=O)C(O)(c1ccc(Cl)cc1)c1ccc(Cl)cc1,inactive,
C=COCCCl,inactive,
Cl/C=C/CCl,inactive,
Oc1ccc(Cl)cc1Cc1ccccc1,inactive,
CCC(=O)Nc1ccc(Cl)c(Cl)c1,inactive,
C[C@]12CCC(=O)C(O)=C1CC[C@@H]1[C@@H]2CC[C@]2(C)C(=O)CC[C@@H]12,inactive,
O=C(O)CCCc1ccc(N(CCCl)CCCl)cc1,inactive,
O=c1ccc(=O)[nH][nH]1,inactive,
O=C(O)c1nc(Cl)ccc1Cl,inactive,
CC(C#N)CCC#N (stereo not given),inactive,
O=C(Cl)OCc1ccccc1,inactive,
COS(=O)(=O)OC,inactive,
CCC(=O)C(CC(C)N(C)C)(c1ccccc1)c1ccccc1 (stereo not given),inactive,
CC(=[OH+])/C=C(/C)[O-].CC(=[OH+])/C=C(\C)[O-].CC(=[OH+])/C=C(\C)[O-].[Fe],inactive,
C=CC(=O)OCC(C)C,inactive,
CC(C)=CC1C(C(=O)OCN2C(=O)C3=C(CCCC3)C2=O)C1(C)C (stereo not given),inactive,
O=C(O)C(F)(F)C(F)(F)C(F)(F)C(F)(F)C(F)(F)C(F)(F)C(F)(F)C(F)(F)F,inactive,
NCCOS(=O)(=O)O,inactive,
O=C(Nc1ccc(Br)cc1)c1cc(Br)cc(Br)c1O,inactive,
CC(C)(C)OOC(=O)c1ccccc1,inactive,

Structure (SMILES),Potency,activation
CN=C=O,inactive,
CC1(C)C(C=C(Cl)Cl)C1C(=O)OC(C#N)c1ccc(F)c(Oc2ccccc2)c1 (stereo not given),inactive,
COc1ccccc1OC,inactive,
CCCCCCCCCCCCBr,inactive,
CCNc1nc(Cl)nc(NCC)n1,inactive,
COP(=S)(OC)Oc1ccc(SC)c(C)c1,inactive,
CCCC1CCCCN1 (stereo not given),inactive,
Brc1ccc(Br)cc1,inactive,
Nc1nc(N)nc(NC2CC2)n1,inactive,
O=[N+]([O-])O[C@H]1CO[C@H]2[C@@H]1OC[C@H]2O[N+](=O)[O-],inactive,
CCC(=O)O[C@H]1CC[C@H]2[C@@H]3CCC4=CC(=O)CC[C@]4(C)[C@H]3CC[C@]12C,inactive,
Cc1ccc2ccccc2c1,inactive,
[O-][Cl+]O,inactive,
CC(C)=CC1C(C(=O)OCc2cccc(Oc3ccccc3)c2)C1(C)C (stereo not given),inactive,
CCCCOCC1CO1 (stereo not given),inactive,
Nc1cccc2ccccc12,inactive,
CN(C)C(=S)SSC(=S)N(C)C,inactive,
Clc1ccc(C(c2ccc(Cl)cc2)C(Cl)(Cl)Cl)cc1,inactive,
Brc1c(Br)c(Br)c(Oc2c(Br)c(Br)c(Br)c(Br)c2Br)c(Br)c1Br,,0.0757% [at 13.5 µM]
ClC1C(Cl)C(Cl)C(Cl)C(Cl)C1Cl (stereo not given),inactive,
